From PubChem BioAssay (EPA / NIEHS)
Records with an inconclusive call do not appear. Activity calls are given as the source filed them. The calls were made as follows, unless noted: active = hit-call score of the fitted dose curve at least 0.9, where 1 is the maximum; inactive = score below 0.9.

Key:
[1] = read-out: Interleukin-1 alpha (IL1a), IL1A (gene 3552); test: BSK_LPS_IL1a: BioMAP Diversity Plus: LPS Assay for Interleukin-1 alpha (IL1a) Biomarker Activity (AID 2283080); conditions: primary human HUVEC with PBMC; actives raise or lower the signal
How it was run: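 Human umbilical vein endothelial cells co-cultured with peripheral blood mononuclear cells were LPS-stimulated and exposed to test chemicals for 24 h. IL-1 alpha was quantified by ELISA, with bidirectional curve fitting against DMSO as the negative control and baseline.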

[2] = read-out: Monocyte Chemoattractant Protein-1 (MCP1), CCL2 (gene 6347); test: BSK_LPS_MCP1: BioMAP Diversity Plus: LPS Assay for Monocyte Chemoattractant Protein-1 (MCP1) Biomarker Activity (AID 2283081); conditions: primary human HUVEC with PBMC; actives raise or lower the signal;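 as to AC50: secreted MCP-1 protein quantified by ELISA in culture supernatant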
How it was run: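 HUVEC plus PBMC co-culture (human primary cells, LPS system) exposed to test chemical for 24 h; MCP-1 measured by ELISA. Bidirectional curve fitting against DMSO baseline; parallel SRB total-protein staining flags overt cytotoxicity.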

[3] = BSK_LPS_PGE2: BioMAP Diversity Plus: LPS Assay for Prostaglandin E2 (PGE2) Biomarker Activity (AID 2283082); conditions: primary human HUVEC with PBMC; actives raise or lower the signal;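 as to AC50: secreted prostaglandin E2 measured by ELISA in LPS-stimulated co-culture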
How it was run: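 Endpoint derived from bidirectional curve fitting versus DMSO of ELISA-measured PGE2 in LPS-stimulated human primary vascular co-culture (HUVEC with PBMC) harvested at 24 h.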

[4] = read-out: Macrophage colony-stimulating factor (MCSF), CSF1 (gene 1435); test: BSK_LPS_MCSF: BioMAP Diversity Plus: LPS Assay for Macrophage colony-stimulating factor (MCSF) Biomarker Activity (AID 2283083); conditions: primary human HUVEC with PBMC; actives raise or lower the signal
How it was run: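 Human umbilical vein endothelial cells co-cultured with peripheral blood mononuclear cells were exposed to compound for 24 h. M-CSF levels were measured by ELISA, and bidirectional curve fitting used DMSO as the negative control and baseline.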

[5] = read-out: Tissue Factor, F3 (gene 2152); test: BSK_LPS_TissueFactor: BioMAP Diversity Plus: LPS Assay for Tissue Factor Biomarker Activity (AID 2283084); conditions: primary human HUVEC with PBMC; actives raise or lower the signal
How it was run: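 Human umbilical vein endothelial cells co-cultured with peripheral blood mononuclear cells were dosed and stimulated with LPS. Cell-surface CD142 was quantified by ELISA at 24 h. Activity was fitted bidirectionally against DMSO baseline.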

[6] = read-out: Tumor necrosis factor (Homo sapiens) (UniProt P01375); test: BSK_LPS_TNFa: BioMAP Diversity Plus: LPS Assay for Tumour Necrosis Factor alpha (TNFa) Biomarker Activity (AID 2283085); conditions: primary human HUVEC with PBMC; actives raise or lower the signal
How it was run: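 Primary human vascular co-culture of HUVEC and PBMC; TNFa ELISA 24 h after treatment, analysed as increase or decrease relative to DMSO control.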

[7] = read-out: Vascular cell adhesion molecule 1 (VCAM1), VCAM1 (gene 7412); test: BSK_LPS_VCAM1: BioMAP Diversity Plus: LPS Assay for Vascular cell adhesion molecule 1 (VCAM1) Biomarker Activity (AID 2283086); conditions: primary human HUVEC with PBMC; actives raise or lower the signal
How it was run: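 Primary human vascular co-culture (umbilical vein endothelium plus PBMC) stimulated with LPS received chemical; 24 h later VCAM-1 was read by ELISA. Overt cytotoxicity was assessed by sulforhodamine B staining of parallel cultures at the same time point.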

CD38, CD38 (gene 952) = test: BSK_SAg_CD38: BioMAP Diversity Plus: SAg Assay for CD38 Biomarker Activity (AID 2283087); conditions: primary human HUVEC with PBMC; actives raise or lower the signal
How it was run: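 Fluorescence ELISA of cell-surface CD38 served as the read-out, with either increase or decrease fitted against DMSO controls. Cells were a human umbilical vein endothelium plus PBMC co-culture under SEB/TSST-1 stimulation, measured 24 h after dosing.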

[8] = read-out: Monocyte Chemoattractant Protein-1 (MCP1), CCL2 (gene 6347); test: BSK_SAg_MCP1: BioMAP Diversity Plus: SAg Assay for Monocyte Chemoattractant Protein-1 (MCP1) Biomarker Activity (AID 2283090); conditions: primary human HUVEC with PBMC; actives raise or lower the signal
How it was run: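 MCP-1 levels in the endothelial–PBMC SAg co-culture were quantified by ELISA at 24 h post-dosing; both increases and decreases versus DMSO scored. Cytotoxicity monitored by SRB total protein in parallel cultures.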

[9] = read-out: E-selectin (Homo sapiens) (UniProt P16581); test: BSK_SAg_Eselectin: BioMAP Diversity Plus: SAg Assay for Eselectin Biomarker Activity (AID 2283091); conditions: primary human HUVEC with PBMC; actives raise or lower the signal
How it was run: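 HUVEC co-cultured with PBMC, compound dosed then read at 24 h; E-selectin measured by ELISA. Activity fitted bidirectionally against DMSO as negative control and baseline.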

[10] = read-out: Monokine induced gamma interferon (MIG), CXCL9 (gene 4283); test: BSK_SAg_MIG: BioMAP Diversity Plus: SAg Assay for Monokine induced gamma interferon (MIG) Biomarker Activity (AID 2283092); conditions: primary human HUVEC with PBMC; actives raise or lower the signal
How it was run: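 Values reflect bidirectional fitting of ELISA-measured MIG against DMSO vehicle, taken 24 h after dosing of a co-culture of human umbilical vein endothelial cells and peripheral blood mononuclear cells.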

[11] = BSK_SAg_PBMCCytotoxicity: PBMC Cytotoxicity Assessment in the BioMAP Diversity Plus: SAg Assay (AID 2283093); conditions: primary human HUVEC with PBMC;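 also: PBMC viability measured as Alamar Blue reduction fluorescence at 546/580 nm; fitted both ways against DMSO so a hit may be loss or gain of signal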;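 as to AC50: PBMC superantigen activated with SEB plus TSST-1 one hour after compound addition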
How it was run: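 Compound added to 75,000 PBMC/well for 1 h; SEB and TSST-1 then added at 20 ng/mL final each; 90 h incubation; Alamar Blue 6 h; read 546/580 nm ex/em. Activity fitted bidirectionally relative to DMSO baseline.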

[12] = read-out: Interleukin-8 (IL8), CXCL8 (gene 3576); test: BSK_SAg_IL8: BioMAP Diversity Plus: SAg Assay for Interleukin-8 (IL8) Biomarker Activity (AID 2283094); conditions: primary human HUVEC with PBMC; actives raise or lower the signal
How it was run: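 In this co-culture of human umbilical vein endothelium with peripheral blood mononuclear cells, IL-8 is assayed by ELISA at 24 h. DMSO serves as baseline for bidirectional curve fitting.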

[13] = BSK_SAg_Proliferation: Cell Proliferation Assessment in the BioMAP Diversity Plus: SAg Assay (AID 2283095); conditions: primary human HUVEC with PBMC;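 also: relative cell number as total protein by SRB absorbance in sub-confluent culture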
How it was run: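 Readout is SRB-stained protein (560 nm) in a primary human HUVEC and PBMC co-culture; sub-confluent cultures are read at 96 h. Activity is fitted bidirectionally using DMSO as baseline.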

[14] = BSK_SAg_SRB: Viability Assessment in the BioMAP Diversity Plus: SAg Assay (AID 2283096); conditions: primary human HUVEC with PBMC;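 also: cells read one day after compound addition; hits may be either gain or loss of signal compared with DMSO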
How it was run: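 Total protein by sulforhodamine B staining, 24 h after dosing, in HUVEC–PBMC co-culture; DMSO-referenced bidirectional fitting.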

[15] = biological target: human CYP19A1, CYP19A1 (gene 1588) (UniProt P11511); test: NVS_ADME_hCYP19A1: NovaScreen (NVS) CYP450-related Enzyme Activity (ADME) Assay for human CYP19A1 (AID 2283098; active = hit-call score of the fitted dose curve at least 0.9, where 1 is the maximum;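 as to AC50: potency for inhibitors seen as loss of fluorescent enzyme signal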)
Chain of human CYP19A1, CYP19A1 (gene 1588) (P11511 whole entry, looked up): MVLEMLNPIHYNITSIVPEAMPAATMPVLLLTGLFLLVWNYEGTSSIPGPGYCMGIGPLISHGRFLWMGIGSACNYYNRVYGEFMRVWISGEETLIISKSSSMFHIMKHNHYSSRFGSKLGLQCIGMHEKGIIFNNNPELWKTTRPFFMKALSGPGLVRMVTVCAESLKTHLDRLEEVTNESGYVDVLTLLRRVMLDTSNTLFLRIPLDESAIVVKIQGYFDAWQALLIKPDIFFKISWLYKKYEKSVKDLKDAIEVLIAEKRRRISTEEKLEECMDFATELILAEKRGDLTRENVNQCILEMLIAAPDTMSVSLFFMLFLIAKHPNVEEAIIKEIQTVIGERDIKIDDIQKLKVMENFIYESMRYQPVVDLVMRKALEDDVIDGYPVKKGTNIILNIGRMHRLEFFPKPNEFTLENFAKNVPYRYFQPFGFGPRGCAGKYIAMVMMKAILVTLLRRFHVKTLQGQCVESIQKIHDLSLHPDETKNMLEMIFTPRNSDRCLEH
How it was run: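 Biochem, cell-free; recombinant enzyme + specific substrate; fluorescence intensity at 0.5 h post-dose; 10 uM duplicate primary, conc. series for actives; acetonitrile = negative control/baseline; positive and negative controls on every plate.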

CD69, CD69 (gene 969) = test: BSK_SAg_CD69: BioMAP Diversity Plus: SAg Assay for CD69 Biomarker Activity (AID 2283089); conditions: primary human HUVEC with PBMC; actives raise or lower the signal
How it was run: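 Values derive from bidirectional fitting relative to DMSO vehicle. Cells: umbilical vein endothelium plus peripheral blood mononuclear cells, treated 24 h before fluorescent ELISA for CD69.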

Measured: AC50

Chain of Tumor necrosis factor (Homo sapiens) (P01375 whole entry, looked up): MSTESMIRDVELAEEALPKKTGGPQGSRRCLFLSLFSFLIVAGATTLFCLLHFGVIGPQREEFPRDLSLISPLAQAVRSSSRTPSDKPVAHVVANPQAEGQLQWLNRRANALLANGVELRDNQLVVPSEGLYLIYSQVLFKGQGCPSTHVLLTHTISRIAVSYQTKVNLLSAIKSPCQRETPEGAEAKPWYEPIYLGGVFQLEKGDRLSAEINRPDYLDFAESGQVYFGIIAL
Chain of E-selectin (Homo sapiens) (P16581 whole entry, looked up): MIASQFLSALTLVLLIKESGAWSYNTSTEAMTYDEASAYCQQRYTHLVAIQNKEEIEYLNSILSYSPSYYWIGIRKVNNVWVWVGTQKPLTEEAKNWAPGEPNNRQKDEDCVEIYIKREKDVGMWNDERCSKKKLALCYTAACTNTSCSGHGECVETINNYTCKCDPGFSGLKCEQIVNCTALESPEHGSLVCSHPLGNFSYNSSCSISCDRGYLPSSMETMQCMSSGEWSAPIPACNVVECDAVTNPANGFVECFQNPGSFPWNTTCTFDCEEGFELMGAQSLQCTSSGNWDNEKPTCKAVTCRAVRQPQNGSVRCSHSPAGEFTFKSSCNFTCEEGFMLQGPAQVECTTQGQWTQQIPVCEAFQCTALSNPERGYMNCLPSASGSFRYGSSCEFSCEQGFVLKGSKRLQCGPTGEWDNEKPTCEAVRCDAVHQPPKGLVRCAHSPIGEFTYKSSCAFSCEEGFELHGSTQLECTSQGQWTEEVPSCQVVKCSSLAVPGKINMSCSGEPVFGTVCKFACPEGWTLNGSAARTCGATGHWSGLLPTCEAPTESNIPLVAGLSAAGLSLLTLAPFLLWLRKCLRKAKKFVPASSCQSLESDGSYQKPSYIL

Nc1ccc(C(=O)O)cc1
inactive: [1] | [2] | [3] | [4] | [5] | [6] | [7] | CD38, CD38 (gene 952) | [8] | [9] | [10] | [11] | [12] | [13] | [14]

Cc1c(O)cccc1O
active: [11] 31 µM | [13] 31 µM
inactive: [1] | [2] | [3] | [4] | [5] | [6] | [7] | CD38, CD38 (gene 952) | [8] | [9] | [10] | [12] | [14]

CC/C=C\C/C=C\C/C=C\CCCCCCCC(=O)OC
active: [1] 13.9 µM | [2] 30.6 µM | [3] 5.75 µM | [4] 17.5 µM | [5] 12.6 µM | [6] 13.7 µM | [7] 27.3 µM | CD38, CD38 (gene 952) 15.1 µM | [8] 33.8 µM | [9] 13 µM | [10] 37.2 µM | [11] 20 µM | [12] 20 µM | [13] 6.5 µM | [14] 29 µM

CCCCC(CC)COS(=O)(=O)O (centres undefined)
inactive: [15]

CCNc1nc(NC(C)(C)C)nc(OC)n1
inactive: [1] | [2] | [4] | [5] | [7] | CD38, CD38 (gene 952) | [8] | [10] | [11] | [12] | [13] | [14]
active: [3] 0.0727 µM | [6] 5.59 µM | [9] 8.44 µM

Oc1ccc(/C=C/c2cc(O)cc(O)c2)cc1
inactive: [1] | [4] | [5] | [6] | [7] | CD38, CD38 (gene 952) | CD69, CD69 (gene 969) | [8] | [9] | [10] | [11] | [12] | [14]
active: [2] 20 µM | [3] 2.5 µM | [13] 20 µM

CCCC(CC)c1ccccc1 (centres undefined)
active: [15] 10.4 µM

CC(C)CCCCCOC(=O)CS
inactive: [1] | [2] | [3] | [4] | [5] | [6] | [7] | CD38, CD38 (gene 952) | [8] | [9] | [10] | [11] | [12] | [13] | [14]

CC1(C)CC(O)CC(C)(C)N1[O]
inactive: [1] | [2] | [3] | [4] | [5] | [6] | [7] | CD38, CD38 (gene 952) | [8] | [9] | [10] | [11] | [12] | [13] | [14]

Cc1ccc(C)c(OCCCC(C)(C)C(=O)O)c1
active: [15] 15.6 µM
